According to PubChem BioAssay:
Active and inactive are the calls of the source. Unless noted, no rule for the calls is given here.

Experiments:
[1] = compound effects on lung adenocarcinoma cell viability – A549, calcein-AM fluorescence, 48 h, basal, profiling panel (AID 1162); details: higher = more signal; also: test concentration not given here
[2] = compound effects on differentiated 3T3-L1 adipocyte viability – cell-based, 3T3-L1 adipocytes, calcein-AM fluorescence, 48 h, basal, profiling panel (AID 1163); details: 3T3-L1 adipocytes viability, higher = more signal; also: test concentration not given here
[3] = compound effects on hepatocellular carcinoma cell viability – HepG2, calcein-AM fluorescence, 48 h, basal, profiling panel (AID 1164); details: higher = more signal; also: test concentration not given here
[4] = compound effects on multiple myeloma cell viability – MM1S, calcein-AM fluorescence, 48 h, basal, profiling panel (AID 1165); details: higher = more signal;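 also: viability of MM1S multiple myeloma cells under basal unstimulated conditions; test concentration not given here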
[5] = calcein-AM signal in unstimulated myeloma cells – cell-based, calcein-AM fluorescence, 48 h, PK04 Diversity Set, profiling panel (AID 1166); details: RPMI8226 myeloma viability, higher = more signal;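 also: cells grown under basal conditions without added stimulus; test concentration not given here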
[6] = JC-1 mitochondrial signal, unstimulated HepG2 cells – cell-based, JC-1 fluorescence, 24 h, 100 nL compound, profiling panel (AID 1167); details: HepG2 mitochondrial potential, higher = more signal; also: test concentration not given here
[7] = JC-1 mitochondrial signal, unstimulated adipocytes – cell-based, JC-1 fluorescence, 3T3-L1 adipocytes, 24 h, 100 nL compound, profiling panel (AID 1168); details: JC-1 mitochondrial fluorescence, higher = more signal, called active from +8 up or from −8 down; also: test concentration not given here
[8] = JC-1 mitochondrial signal, unstimulated myeloma cells – cell-based, JC-1 fluorescence, RPMI8226, 24 h, 100 nL compound, profiling panel (AID 1169); details: JC-1 mitochondrial potential fluorescence, higher = more signal; also: test concentration not given here
[9] = JC-1 mitochondrial signal, unstimulated MM1S myeloma – cell-based, JC-1 fluorescence, 24 h, 100 nL compound, profiling panel (AID 1170); details: MM1S mitochondrial potential, higher = more signal; also: test concentration not given here
[10] = resazurin metabolic signal in A549 cells – cell-based, resazurin fluorescence, 24 h, PK04 Diversity Set, profiling panel (AID 1171); details: A549 viability, higher = more signal, called active from +8 up or from −8 down; also: test concentration not given here
[11] = resazurin metabolic signal in HepG2 cells – cell-based, resazurin fluorescence, 24 h, PK04 Diversity Set, profiling panel (AID 1172); details: HepG2 viability, higher = more signal; also: test concentration not given here
[12] = budding yeast growth changes without added modifier – OD600, strain BY4716, 24 h, basal condition, primary screen (AID 1173); details: S. cerevisiae BY4716 growth, OD600, 24 h; higher = more signal, called active from +8 up or from −8 down
[13] = viability profiling in MM1S myeloma cells – cell-based, resazurin fluorescence, basal, 24 h, PK04 Diversity Set, profiling panel (AID 1174); details: higher = more signal, called active from +8 up or from −8 down; also: test concentration not given here
[14] = target: Dihydroorotate dehydrogenase (quinone), mitochondrial (Plasmodium falciparum (isolate 3D7)) (UniProt Q08210); assay: inhibition of P. falciparum DHODH – biochemical, C-terminal His tag, absorbance 600 nm, primary screen (AID 1175); details: PfDHODH enzyme, DCIP absorbance 600 nm; higher = more signal, called active from +8 up or from −8 down;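 also: recombinant parasite enzyme with a five histidine tag at its C terminus; test concentration not given here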
[15] = inhibition of PAO1 biofilm formation – strain PAO1, LB-PBS medium, absorbance 600 nm, primary screen (AID 1176); also: test concentration not given here; details: P. aeruginosa PAO1 growth/biofilm, A600, 12 h; higher = more signal
[16] = growth modulation of vineyard yeast isolate – strain RM11-1a, OD600, basal, 24 h, primary screen (AID 1177);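 also: cultures grown under basal conditions with no added stressor; test concentration not given here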; details: S. cerevisiae RM11-1a growth, OD600, 24 h; higher = more signal, called active from +8 up or from −8 down
[17] = growth of efflux-deficient E. coli DRC39 – strain DRC39, OD650, 24 h, E. coli filamentation inducers, primary screen (AID 1178);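 also: growth measured as culture turbidity by optical density at 650 nm; test concentration not given here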; details: E. coli DRC39 acrAB, higher = more signal, called active from +8 up or from −8 down
[18] = growth of efflux-deficient E. coli DRC39 – strain DRC39, OD650, 48 h, E. coli filamentation inducers, primary screen (AID 1179);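 also: screen aims at cell division blockers that make cells filament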; details: E. coli DRC39 delta-acrAB growth, higher = more signal, called active from +8 up or from −8 down
[19] = viability profiling in RPMI8226 myeloma cells – cell-based, resazurin fluorescence, basal, 24 h, PK04 Diversity Set, profiling panel (AID 1180); details: higher = more signal;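 also: RPMI8826 multiple myeloma cell line at 5000 cells per well; test concentration not given here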
[20] = target: E3 ubiquitin-protein ligase XIAP (Homo sapiens) (UniProt P98170); assay: small molecules binding XIAP protein – biophysical, small-molecule microarray, fluorescence 635 nm, primary screen (AID 1181); details: higher = more signal;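 also: score merges 667 nm emission and signal to noise over triplicate slides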
E3 ubiquitin-protein ligase XIAP (Homo sapiens), sequence (P98170 whole entry, looked up): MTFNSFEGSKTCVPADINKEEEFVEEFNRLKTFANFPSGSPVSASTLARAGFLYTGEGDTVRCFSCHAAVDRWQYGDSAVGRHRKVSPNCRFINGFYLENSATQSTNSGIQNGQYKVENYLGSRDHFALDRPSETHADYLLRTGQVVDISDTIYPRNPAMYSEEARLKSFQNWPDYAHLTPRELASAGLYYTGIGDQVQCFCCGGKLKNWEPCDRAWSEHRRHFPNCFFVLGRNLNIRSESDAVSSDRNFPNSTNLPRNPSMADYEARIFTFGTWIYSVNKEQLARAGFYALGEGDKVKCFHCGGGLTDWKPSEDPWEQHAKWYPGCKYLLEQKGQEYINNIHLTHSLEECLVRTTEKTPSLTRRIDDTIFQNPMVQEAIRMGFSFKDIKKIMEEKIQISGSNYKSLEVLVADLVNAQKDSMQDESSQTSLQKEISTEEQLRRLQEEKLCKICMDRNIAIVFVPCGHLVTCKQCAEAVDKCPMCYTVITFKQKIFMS

Dihydroorotate dehydrogenase (quinone), mitochondrial (Plasmodium falciparum (isolate 3D7)), sequence (Q08210 whole entry, looked up): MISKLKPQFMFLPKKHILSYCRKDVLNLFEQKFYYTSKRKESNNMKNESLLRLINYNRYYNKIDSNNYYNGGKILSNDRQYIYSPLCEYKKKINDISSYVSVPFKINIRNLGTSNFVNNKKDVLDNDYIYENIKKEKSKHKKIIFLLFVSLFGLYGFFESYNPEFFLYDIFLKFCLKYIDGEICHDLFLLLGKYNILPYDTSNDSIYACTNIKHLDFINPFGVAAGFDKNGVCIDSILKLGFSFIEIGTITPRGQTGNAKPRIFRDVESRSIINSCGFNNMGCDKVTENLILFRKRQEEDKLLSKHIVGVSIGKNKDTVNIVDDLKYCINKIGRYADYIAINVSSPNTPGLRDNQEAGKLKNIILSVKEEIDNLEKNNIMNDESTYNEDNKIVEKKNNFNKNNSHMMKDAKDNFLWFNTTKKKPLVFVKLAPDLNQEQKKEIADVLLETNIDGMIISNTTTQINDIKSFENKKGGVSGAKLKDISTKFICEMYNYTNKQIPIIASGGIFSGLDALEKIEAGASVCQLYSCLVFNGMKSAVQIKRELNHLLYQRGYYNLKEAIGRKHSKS

Compound: COc1ccc(OC[C@H]2CN3[C@@H](CC[C@@H](C)[C@@H]3c3ccc(Br)cc3)C(=O)O2)cc1
- z-score [1]: -0.0668
- z-score [2]: 0.0118
- z-score [3]: -0.227
- z-score [4]: 0.829
- z-score [5]: -1.2
- z-score [6]: -0.057
- z-score [7]: -0.187 (inactive)
- z-score [8]: 0.979
- z-score [9]: 0.381
- z-score [10]: -0.914 (inactive)
- z-score [11]: -0.699
- z-score [12]: -1.63 (inactive)
- z-score [13]: 0.649 (inactive)
- composite z-score [14]: 0.217 (inactive)
- z-score [15]: -1.52 (inactive)
- z-score [16]: -0.13 (inactive)
- z-score [17]: -1.87 (inactive)
- z-score [18]: -1.35 (inactive)
- z-score [19]: -0.134
- composite z-score [20]: -0.129

Compound: C#CCCCON=C1C[C@@H](O)[C@@H](O)[C@@H]2[C@@H]3C(=O)N(C4CCCCC4)C(=O)[C@@H]3CC[C@@H]12
- z-score [1]: -0.205
- z-score [2]: -0.117
- z-score [3]: -0.139
- z-score [4]: 0.183
- z-score [5]: -1.94
- z-score [6]: -1.32
- z-score [7]: -0.462 (inactive)
- z-score [8]: -0.0811
- z-score [9]: 0.431
- z-score [10]: -0.255 (inactive)
- z-score [11]: -0.673
- z-score [12]: -3.17 (inactive)
- z-score [13]: -0.0738 (inactive)
- composite z-score [14]: -1.65 (inactive)
- z-score [15]: 0.164 (inactive)
- z-score [16]: -1.88 (inactive)
- z-score [17]: 0.587 (inactive)
- z-score [18]: 0.311 (inactive)
- z-score [19]: 0.321
- composite z-score [20]: -0.392

Compound: C#CCCCON=C1C[C@@H](O)[C@@H](O)[C@@H]2[C@@H]3C(=O)N(CC)C(=O)[C@@H]3CC[C@H]12
- z-score [1]: -0.662
- z-score [2]: -0.751
- z-score [3]: 0.0801
- z-score [4]: 0.489
- z-score [5]: 0.516
- z-score [6]: -0.58
- z-score [7]: -0.625 (inactive)
- z-score [8]: -0.569
- z-score [9]: -0.533
- z-score [10]: -0.479 (inactive)
- z-score [11]: -0.588
- z-score [12]: 0.866 (inactive)
- z-score [13]: -0.729 (inactive)
- composite z-score [14]: -0.0526 (inactive)
- z-score [15]: -0.143 (inactive)
- z-score [16]: -0.0584 (inactive)
- z-score [17]: -0.312 (inactive)
- z-score [18]: -0.241 (inactive)
- z-score [19]: -1.09
- composite z-score [20]: -0.114

Compound: O=C1C=C[C@@H](O)[C@@H]2[C@@H]3C(=O)N(c4cccc(Oc5ccccc5)c4)C(=O)[C@@H]3CC[C@@H]12
- z-score [1]: -0.496
- z-score [2]: 1.38
- z-score [3]: 0.0765
- z-score [4]: -1.03
- z-score [5]: -2.47
- z-score [6]: 0.111
- z-score [7]: 0.717 (inactive)
- z-score [8]: -0.618
- z-score [9]: -0.72
- z-score [10]: -0.869 (inactive)
- z-score [11]: -0.553
- z-score [12]: -1.82 (inactive)
- z-score [13]: -0.136 (inactive)
- composite z-score [14]: -2.96 (inactive)
- z-score [15]: 0.188 (inactive)
- z-score [16]: -0.518 (inactive)
- z-score [17]: 0.318 (inactive)
- z-score [18]: -1.71 (inactive)
- z-score [19]: 0.088
- composite z-score [20]: 0.242
